Compound activity (PubChem BioAssay)
The list is not random: actives were taken first. Their share in the collection is about 1.7%.
TRHR PAM – allosterically enhances the human TRH receptor. P34981. TRHR cells, fluo-8 calcium fluorescence, EC20 TRH enhancement. enhancement, % at 2 µM. 360,000 tested, 0.66% active; in the data active = enhancement above about 30%; also: 0% is about no effect
Target sequence (P34981 whole entry, looked up): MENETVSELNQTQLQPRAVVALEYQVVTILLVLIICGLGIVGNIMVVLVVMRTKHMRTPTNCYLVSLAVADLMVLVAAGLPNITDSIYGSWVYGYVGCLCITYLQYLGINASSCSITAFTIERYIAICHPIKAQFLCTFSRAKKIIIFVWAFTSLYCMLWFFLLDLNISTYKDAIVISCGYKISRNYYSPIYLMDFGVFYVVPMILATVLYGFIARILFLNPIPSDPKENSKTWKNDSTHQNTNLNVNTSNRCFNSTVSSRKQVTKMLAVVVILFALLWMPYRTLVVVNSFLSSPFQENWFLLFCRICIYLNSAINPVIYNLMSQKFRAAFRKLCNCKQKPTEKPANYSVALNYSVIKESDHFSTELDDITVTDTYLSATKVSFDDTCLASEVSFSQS
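TRHR-expressing cells loaded with fluo-8 calcium dye were read kinetically (ex 480/em 530) during compound addition, then stimulated with an EC20 of TRH (10 nM final). Enhancement of the Gq-mediated intracellular calcium response was scored.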
TRPML1 agonist – activates the human TRPML1 channel; Q9GZU1; TRPML1-expressing cells, Ca2+ dye fluorescence, FDSS; activation, % (test concentration not listed); 410,000 tested, 0.12% active; in the data active = activation above about 50%; inconclusive = mostly about 30% to 49%; also: 0% is about no effect
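Kinetic FDSS Ca2+ read in Tet-induced TRPML1-DL cells (ABD Ca8 dye plus quencher, 45-90 min RT loading): baseline, then compound, then 110 s agonist window; EC80 agonist 54-4 at 4uM final added afterwards for a 110 s antagonist window.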
TRHR ag – agonists of human TRH receptor. TRHR cells, calcium flux fluo-8, FDSS agonist mode. 360,000 tested, 0.18% active. AID 493084. P34981. activation, % at 2 µM; in the data active = activation above about 30%; also: 0% is about no effect
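TRHR-expressing cells, plated overnight in medium with 10% serum, were loaded with fluo-8 calcium dye at room temperature. After a 10 s baseline, library compound was pin-added and calcium release was recorded kinetically (ex 480/em 530) as agonist response.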
KCNH2 3.1 block – blocks the human KCNH2 3.1 channel isoform. U2OS KCNH2 3.1, thallium flux FluxOr; stronger effect = lower value. activity change, % (tested at about 1.8 µM). 340,000 tested, 0.95% active. AID 720553;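 active = maximum activity change below -70%; inconclusive = maximum activity change from -70% to -50%; inactive = maximum activity change above -50%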;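 also: thallium influx rate constant from kinetic fluorescence after stimulation buffer; % is scaled to controls: 0 for no effect and ±100 for the full control effect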
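Steps: virus added to U2OS suspension (4 h, RT, dark); medium with 10% FBS added, cells plated, 37 C overnight; FluxOr/Red40 loading buffer 45 min RT; stimulation buffer, 2 min kinetic read; rate constant normalized.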
hERG WT inh – blocks the wildtype human KCNH2 potassium channel | Q12809 | U2OS, BacMam KCNH2, thallium flux FluxOr; stronger effect = lower value | activity change, % at 1.84 µM | 340,000 tested, 0.37% active | AID 720551;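 active = maximum activity change below -70%; inconclusive = maximum activity change between -70% and -50%; inactive = maximum activity change above -50%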; also: % is scaled to controls: 0 for no effect and ±100 for the full control effect
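U2OS cells were transduced with wild-type KCNH2 virus (2.03 x 10^8 / mL) for 4 h at room temperature, then cultured overnight at 37 C. Thallium flux was read with FluxOr dye. Rate constants were normalized to DMSO controls.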
TRPML1 blocker – blocks the human TRPML1 channel. activity change, negative = inhibition, % (test concentration not listed). Q9GZU1. 390,000 tested, 0.02% active. TRPML1-inducible cells, Ca2+ dye fluorescence, FDSS; stronger effect = lower value; inhibition of EC80 agonist-evoked calcium signal. AID 624415; in the data active = activity change below about -50%; inconclusive = between about -30% and that limit;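 also: stimulus is agonist 54-4 at its EC80 concentration; % is scaled to controls: 0 for no effect and ±100 for the full control effect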
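Calcium fluorescence in TRPML1-DL cells induced overnight with Tet: a 110 s read after compound pin addition, then a 110 s antagonist read after challenge with 54-4 at 4 uM final (EC80).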
Starred values were filed as active, the others as inactive; ? = inconclusive; · = no result shown; ! = not active in a repeat.

SMILES	TRHR PAM	TRPML1 agonist	TRHR ag	KCNH2 3.1 block	hERG WT inh	TRPML1 blocker
CC(C)(C)C(=O)OCc1nc(-c2ccc(C(F)(F)F)cc2)cs1	-9	0	0	-93*	12	55
COc1ccc(Cl)cc1S(=O)(=O)Nc1cccc(-c2ccc(N3CCCC3)nn2)c1	-4	0	0	·	·	0
COc1ccccc1N1CCN(C/C(C)=C/c2ccccc2)CC1	10	2	0	-98*	33	17
CCSc1nc2ccccc2c(=O)n1C1CCOC(C)(C)C1 (centres undefined)	9	-1	0	-91*	-3	16
CCN(CC)CCCNC(=O)c1[nH]c2ccccc2c1Sc1ccc(Cl)cc1	0	1	1	-111*	-127*	34
O=C(NC1CCCC1)C(c1ccncc1)N(C(=O)c1csnn1)c1ccccc1F (centres undefined)	28	-1	0	9	9	1
C=CCNc1ncnc2c1ncn2[C@H]1CN(Cc2ccc(-c3ccccc3)cc2)C[C@@H](CO)O1	·	0	·	·	·	·
CC(C)c1ccc(NC(=O)Cn2c(=O)oc3cccnc32)cc1	-6	0	1	-6	0	-3
OCC1(CCOc2ccccc2)CCN(Cc2cccn2-c2ncccn2)CC1	3	0	-2	-93*	-16	-10
Cc1c(Cl)cccc1Nc1nc(N)nc(CN2CCc3ccccc3C2)n1	13	0	0	-22	33	4
Cc1cc2c(s1)c1cnn(Cc3c(F)c(F)c(C)c(F)c3F)c(=O)c1n2C	1	·	0	·	·	·
CC(C)CCn1c(=O)c2sccc2n2c(CCCC(=O)NC(C)c3ccccc3)nnc12 (centres undefined)	-1	0	0	·	·	-4
NC(=O)CC(NC(=O)Cc1ccc(Br)cc1)c1ccc(NCC2CC2)c([N+](=O)[O-])c1 (centres undefined)	-2	0	0	-82*	-32	36
O=C(C[C@@H]1C/C=C\CCC(=O)OC[C@H](Cc2ccccc2)NC1=O)N[C@@H](CO)Cc1ccccc1	·	-1	·	7	-3	-1
CN(Cc1ccccc1)C(=O)c1ncn(Cc2ccccc2)c1C(=O)N(C)Cc1ccccc1	-1	1	0	-72*	4	-3
Cc1ccccc1OCC(=O)NNC(=O)CCc1ccccc1	32*	0	0	-9	·	-3
O=S(=O)(Nc1nccs1)c1ccc(NS(=O)(=O)c2c(F)cc(F)c(Cl)c2F)cc1	·	1	·	-3	-105*	29
Cc1cc(=O)[nH]c(SCC(=O)Nc2ccc3c(c2)OCCO3)n1	32*	1	0	1	-5	16
Cc1cc2c(s1)c1cnn(Cc3ccc(Cl)cc3)c(=O)c1n2C	0	·	0	·	·	·
CN(C)c1ccc(/C=C2\C(=N)N3C(=NC2=O)Sc2cc(S(C)(=O)=O)ccc23)cc1	2	·	34*	·	·	·
O=C(Nc1ccccc1)/C(=C/c1ccc(F)cc1)NC(=O)c1ccco1	2	0	0	-114*	2	3
O=C(c1ccccn1)N1CCCC(N2CCN(c3ccccc3)CC2)C1 (centres undefined)	1	0	1	2	0	-2
O=C(Nc1ccc(Br)cc1)/C(=C/c1cccc([N+](=O)[O-])c1)NC(=O)C1CCCCC1	-4	2	1	-90*	-97*	38
COc1ccc(/C=C/c2c([N+](=O)[O-])c(=O)n(C)c(=O)n2C)cc1OC	2	0	0	-75*	12	-6
Cn1c(=O)c2c(O)c(C=Nc3ccc(F)cc3)c(=O)n(C)c2n(C)c1=O	-4	0	0	11	4	7
SMILES	TRHR PAM	TRPML1 agonist	TRHR ag	KCNH2 3.1 block	hERG WT inh	TRPML1 blocker
CCN(CC)c1ccccc1/C=C/[n+]1ccc(CCCCI)c2ccccc21	·	1	·	·	·	·
CCOC(=O)c1c(C)sc(-c2c(-c3cccc(Cl)c3)[nH]c3c2c(=O)n(C)c(=O)n3C)c1O	15	?	169*	·	·	13
O=C(NCc1ccccc1)c1nc[nH]c1C(=O)NCc1ccccc1	33*	3	0	-18	1	13
O=C(NNC(=O)c1ccc2ccccc2c1O)NC1CCCCC1	-7	0	1	-10	-88*	37
Cc1cccc(NC(=S)Nc2cccc(C)n2)n1	10	2	0	-147*	13	10
O=C(Nc1ccc(S(=O)(=O)Nc2ncccn2)cc1)C1CC(=O)N(c2ccccc2)C1 (centres undefined)	4	0	0	14	-15	10
O=C1CN(C(=O)N[C@@H](Cc2ccccc2)C(=O)N[C@H](C(=O)O)c2ccccc2)c2ccccc2N1	8	-1	0	31	-3	-3
Cc1nnc(N2CCCC(C(=O)NCCc3ccccc3)C2)c2nn(-c3ccccc3)c(C)c12 (centres undefined)	1	1	0	·	·	-3
COc1c2c(cc3c1C(CC(O)Cc1ccccc1)N(C)CC3)OCO2 (centres undefined)	6	1	1	?	22	-8
CCCCn1c(N)c(N(CC(C)C)C(=O)c2c(-c3ccccc3)noc2C)c(=O)[nH]c1=O	-2	1	0	23	-2	35
CC(C)C[C@H](NC(=O)c1nc[nH]c1C(=O)N1CCN(c2ccccc2)CC1)C(=O)OCc1ccccc1	-8	3	0	-78*	-1	32
CC(C)CNC(=O)CCCc1c[nH]c2ccccc12	3	2	0	-12	-70*	-11
CCCCOc1ccc(C(=O)N/C(=C/C=C/c2ccccc2)C(=O)NC)cc1	-1	1	4	26	3	-15
O=C(Nc1ccccc1)/C(=C\c1ccccc1)NC(=O)c1ccco1	17	1	0	3	-3	8
COc1cccc(CNC(=O)C(=O)NCC(c2ccco2)S(=O)(=O)c2cccs2)c1 (centres undefined)	-1	1	0	·	·	3
CCCN(CCC)Cc1c(C(=O)N/N=C/c2ccc(Br)cc2)nnn1-c1nonc1N	3	3	1	-78*	12	38
Nc1nc(CN2CCN(Cc3ccccc3)CC2)nc(Nc2ccccc2)n1	7	-1	0	-40	43	-7
O=C(O)c1cn2c3c(ccc(Cl)c3c1=O)OCC2	4	0	0	11	11	-27
COc1ccc2cc(-c3[nH]ncc3CN3CCCN(c4ccccc4)CC3)ccc2c1	31*	2	0	26	-14	11
Cc1ccc(Cl)cc1N1CCN(CCCNC(=O)Cn2ncc3c([nH]c4ccccc43)c2=O)CC1	54*	4	0	·	·	-13
